The text below walks through data of PubChem BioAssay (Tox21).

Results filed as inconclusive are left out. A number with no mark means an inactive call. The source made the active and inactive calls. Unless noted, calls come from the whole dose curve; as a rule, active = well fitted curve in the direction sought with a large enough effect in the repeat runs; inconclusive = weak or mixed curves; inactive = no such curve, though single readings can be large; an effect the other way counts as inactive or inconclusive.

A short description of test [1]: qHTS assay to identify small molecule antagonists of the thyroid receptor (TR) signaling pathway (AID 743065). Note: series mostly up to about 70 µM; nearly all actives have a fitted effect of over 55% in size. An outline of the steps: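 Antagonism measured as loss of luciferase signal in GH3 cells stably carrying a TRE-luciferase reporter, co-treated with compound and T3 (1 nM final) for 23.5 h at 37 C. Viability was read in the same well by CellTiter-Fluor.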
(Quantitative high-throughput screening tests each substance at several concentrations.)

The test system of test [2] is thyroid hormone receptor (rat, GH3 cells). Put plainly: qHTS assay to identify small molecule agonists of the thyroid receptor (TR) signaling pathway (AID 743066; calls by dose curve).
A short description of test [3]: qHTS assay to identify small molecule antagonists of the estrogen receptor alpha (ER-alpha) signaling pathway - cell viability counter screen (AID 743074; calls by dose curve;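 note: HEK293 cells carrying ER-alpha-UAS-bla reporter stimulated with 17beta-estradiol; nearly all actives have a fitted effect of over 45% in size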).
A short description of test [4]: qHTS assay to identify small molecule antagonists of the estrogen receptor alpha (ER-alpha) signaling pathway using the BG1 cell line - cell viability counter screen (AID 743081).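 Note: compound given together with 17beta-estradiol as the ER stimulus; series mostly up to about 70 µM; nearly all actives have a fitted effect of over 45% in size.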
Test [5] concerns the target Aromatase (Homo sapiens) (UniProt P11511). In words: qHTS assay to identify aromatase inhibitors (AID 743083). For activity, negative = inhibition: series mostly up to about 70 µM. Note: nearly all actives have a fitted effect of over 55% in size. Note: potency is the fitted concentration of half-maximal effect.
Test [6] deals with Estrogen receptor (Homo sapiens) (UniProt P03372). Put plainly: qHTS assay to identify small molecule agonists of the estrogen receptor alpha (ER-alpha) signaling pathway (AID 743075; calls by dose curve;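 note: HEK293 GripTite cells with ER-alpha and UAS-driven beta-lactamase reporter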).
The nature of test [7]: qHTS assay to identify small molecule antagonists of the estrogen receptor alpha (ER-alpha) signaling pathway using the BG1 cell line (AID 743080; calls by dose curve;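 note: BG1 cells stimulated with 17beta-estradiol alongside compound; nearly all actives have a fitted effect of over 25% in size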; note: potency is the fitted concentration of half-maximal effect; for activity change, negative = inhibition: series mostly up to about 70 µM). An outline of the steps:
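BG1Luc4E2, endogenous ER-alpha, 4xERE-luc; 5 d charcoal-stripped FBS, phenol red free; 24 h plating; cpd + 17beta-estradiol 21.5 h, 37 C/5% CO2; CellTiter-Fluor viability 30 min, then ONE-Glo luciferase 30 min RT.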

Test [8] is described as follows: qHTS assay to identify aromatase inhibitors - cell viability counter screen (AID 743084).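 Note: cells stimulated with testosterone during compound exposure; nearly all actives have a fitted effect of over 55% in size.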
In test [9] the target is Estrogen receptor (Homo sapiens) (UniProt P03372). In words: qHTS assay to identify small molecule agonists of the estrogen receptor alpha (ER-alpha) signaling pathway using the BG1 cell line (AID 743079). Note: nearly all actives have a fitted effect of over 20% in size.
% is set by controls: 0 for no effect and ±100 for the full control effect.

Chain of Aromatase (Homo sapiens) (P11511 whole entry, looked up): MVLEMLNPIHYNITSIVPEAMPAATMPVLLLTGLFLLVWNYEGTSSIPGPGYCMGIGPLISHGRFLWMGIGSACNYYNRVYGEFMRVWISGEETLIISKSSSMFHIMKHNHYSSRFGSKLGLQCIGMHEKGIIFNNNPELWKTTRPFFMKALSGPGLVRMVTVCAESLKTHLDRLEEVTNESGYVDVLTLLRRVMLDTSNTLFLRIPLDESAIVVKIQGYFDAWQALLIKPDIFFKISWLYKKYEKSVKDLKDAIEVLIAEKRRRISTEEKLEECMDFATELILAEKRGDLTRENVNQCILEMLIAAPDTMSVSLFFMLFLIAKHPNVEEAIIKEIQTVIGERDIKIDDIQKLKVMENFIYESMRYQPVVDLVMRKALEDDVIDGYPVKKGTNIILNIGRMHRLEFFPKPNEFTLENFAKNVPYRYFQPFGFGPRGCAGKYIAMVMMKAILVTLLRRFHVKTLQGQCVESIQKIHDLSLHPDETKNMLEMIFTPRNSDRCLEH
Chain of Estrogen receptor (Homo sapiens) (P03372 whole entry, looked up): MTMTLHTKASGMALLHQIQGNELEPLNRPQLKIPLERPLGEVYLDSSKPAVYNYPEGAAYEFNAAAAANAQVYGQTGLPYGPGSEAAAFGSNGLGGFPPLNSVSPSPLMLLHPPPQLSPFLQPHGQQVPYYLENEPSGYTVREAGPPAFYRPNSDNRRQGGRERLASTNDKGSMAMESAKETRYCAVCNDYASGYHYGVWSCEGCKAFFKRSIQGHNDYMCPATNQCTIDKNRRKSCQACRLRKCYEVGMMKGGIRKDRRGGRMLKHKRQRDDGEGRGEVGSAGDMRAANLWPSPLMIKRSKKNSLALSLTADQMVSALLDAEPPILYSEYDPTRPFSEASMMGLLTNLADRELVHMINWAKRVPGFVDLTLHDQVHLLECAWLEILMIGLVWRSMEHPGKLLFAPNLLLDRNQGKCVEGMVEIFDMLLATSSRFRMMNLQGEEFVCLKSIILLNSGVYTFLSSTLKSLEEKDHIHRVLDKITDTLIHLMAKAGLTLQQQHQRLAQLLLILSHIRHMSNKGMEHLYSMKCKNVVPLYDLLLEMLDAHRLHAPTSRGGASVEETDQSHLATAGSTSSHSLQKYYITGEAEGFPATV

As to `Cc1ccc(O)c(C(=O)c2ccccc2)c1`, the Potency entry in test [1], in test [2] and in test [3] was “inactive” throughout. The outcome in test [4] was inactive. Also, the Potency in test [5] is 55 µM (active).
On to `NCC1CCC(C(=O)Oc2ccc(CCC(=O)O)cc2)CC1` (stereo unspecified), for which the Potency entry in test [1], in test [2], in [3] and in test [6] was “inactive” in each case. Further, the Potency in test [7] is 26.6 µM (active). Further, the outcome in [4] and in test [8] was inactive.
Consider `CC(C)(Sc1cc(C(C)(C)C)c(O)c(C(C)(C)C)c1)Sc1cc(C(C)(C)C)c(O)c(C(C)(C)C)c1`, for which the Potency entry in [1], in [2], in test [3] and in test [5] was “inactive” in each case. For the same compound, the compound was classed as inactive in [4] and in test [8].
Regarding `O=c1c(O)c(O)c1=O`, the Potency entry in test [1], in test [2], in test [3] and in test [5] was “inactive” throughout. The compound was called inactive in test [4] and in [8].
Turning to `CC(C)C[P+](C)(CC(C)C)CC(C)C`, the Potency result in test [1], in test [2], in test [3], in [6], in [9] and in test [7] was “inactive” in each case. The Potency entry in [5] is “inactive”. In addition, the call in test [4] and in test [8] was inactive.
`CCCCCCC(=O)c1ccccc1`: the Potency entry in test [1], in [2], in test [3] and in test [5] was “inactive” throughout. Further, the call in [4] and in test [8] was inactive.
As for `C/C(Cl)=C/CCl`, the Potency entry in [1], in test [2], in test [3], in test [6] and in test [5] was “inactive” each time. In addition, the compound was called inactive in test [4] and in test [8].
As to `CCCCCCCCCCCCCCCCN(C)C`, the activity, negative = inhibition in test [1] was 0.216% [at 8.44 µM]; in test [5], 3.06% [at 8.47 µM]. Also, the activation in test [2] is 0.259% [at 8.08 µM]; in test [6] it was -5.38% [at 6.71 µM]; in test [9], -2.47% [at 8.47 µM]. Also, the activity, negative = cytotoxicity in test [3] is -9.33% [at 6.72 µM]. The activity change, negative = inhibition in test [7] was -1.23% [at 8.47 µM]. Also, the figures for the activity change, negative = cytotoxicity in test [4] and in test [8] were -2.87% [at 8.47 µM] and 0.21% [at 8.47 µM], respectively.
`C=CCn1cc[n+](C)c1`: the Potency result in test [1], in test [2], in test [3], in test [6], in test [9] and in test [7] was “inactive” each time. The Potency result in test [5] is “inactive”. For the same compound, the compound was called inactive in test [4] and in test [8].
`CCC(C)SSC(C)CC` (stereo unspecified): the Potency entry in test [1], in test [2], in test [3], in [6], in test [9] and in test [7] was “inactive” in each case. For the same compound, the Potency result in test [5] was “inactive”. Further, the compound was classed as inactive in test [4] and in test [8].
For `C=CCON/C(CCC)=C1\C(=O)CC(C)(C)C(C(=O)OC)=C1O`, the Potency entry in [1], in test [2], in [3] and in test [5] was “inactive” throughout. For the same compound, the compound was called inactive in test [4] and in test [8].
`CNCCc1ccccn1`: the Potency entry in test [1], in test [2], in test [3] and in test [5] was “inactive” each time. Also, the compound was called inactive in [4] and in test [8].
In the case of `C=C(C)C(=O)OCCOC1CC2CC1C1C=CCC21` (stereo unspecified), the Potency entry in test [1], in test [2], in test [3] and in test [5] was “inactive” in each case. Also, the call in test [4] and in test [8] was inactive.
As for `CCOC(=O)CC`, the Potency entry in [1], in test [2], in [3], in test [6], in test [9] and in test [7] was “inactive” each time. The Potency entry in [5] was “inactive”. Further, the result in [4] and in test [8] was inactive.
For `CC1(C)C(=O)C(C)(C)C1=O`, the Potency result in test [1], in [2], in [3] and in test [5] was “inactive” in each case. Besides, the compound was called inactive in [4] and in test [8].
